# Results taken from the supplement of paper PMC6555819.
# What was measured:
# Assay in all cases: PBM binding z-score (relative to random genomic background probes); higher = stronger binding; sequences stand for … in GC…GCGATTGACAGCGTAGAATGAAGG
# [1] = system: RARb homodimer (NR concentration 270 nM)
# In short: (§1)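 Custom Agilent 4×180K protein-binding microarrays carried double-stranded probes. Their 34-nt variable regions held direct-repeat seeds, single-nucleotide variants, half-site ablations and random human genomic background sequences. Arrays were incubated 1 h with ligand-free nuclear receptor dimers in PBS pH 7.4, 2% milk, 0.02% Triton X-100, 1 mM DTT, 0.2 mg/mL BSA and 0.4 mg/ml salmon testes DNA. Antibodies against each partner (one per run) detected binding, and scanned fluorescence was regression-normalized. Binding z-scores use random background probes as reference.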
# [2] = system: RARg:RXRa (NR concentration 270 nM, RXRa partner concentration 90 nM)
# In short: as §1
# [3] = system: RARg homodimer (NR concentration 270 nM)
# In short: as §1
# [4] = system: RXRa DBDmut IVT, anti-RXR (DBD mutation: RXRa K156A/R161A, NR concentration 90 nM)
# In short: as §1
# [5] = system: RXRa homodimer (NR concentration 180 nM)
# In short: as §1
# [6] = system: THRa:RXRa (NR concentration 90 nM, RXRa partner concentration 90 nM)
# In short: as §1
# [7] = system: THRa homodimer (NR concentration 90 nM)
# In short: as §1
# [8] = system: VDR homodimer (NR concentration 270 nM)
# In short: as §1
Sequence,PBM binding z-score [1],PBM binding z-score [2],PBM binding z-score [3],PBM binding z-score [4],PBM binding z-score [5],PBM binding z-score [6],PBM binding z-score [7],PBM binding z-score [8]
CCACACAGGTGAAAGGTAACTCAGTCTGGTACGC,1.05,1.5,0.76,0.262,2.32,1.06,0.165,-0.208
ATCTCTAGGTAACAAGTTCAGTGAGAGAGAGGAC,1.86,1.4,1.54,0.761,0.903,1.49,0.878,2.81
CAGACTAGGTCACAGAGGTCAAAGTCCGTGCGTA,5.42,7.17,7.46,3.41,7.88,4.6,2.91,7.08
TCGAGTTGGTTAGTCGGGGCATTCAGCCAACATA,0.0639,-0.34,-0.804,1.41,-0.355,0.331,-0.0261,0.871
GCAGACAGGTTAAACGCAGGTAACTCAGGGTGGC,0.331,1.81,0.406,-0.0571,1.54,2.06,-0.519,-0.623
CGAACTCGGTCAAGGACAGTGAATCTCCGCACGC,1.7,1.95,2.98,0.656,0.345,2.15,1.37,0.261
CCTACTGGGCCATCAGGTCATTGACATCAACGTT,2.72,1.97,2.1,0.333,1.81,3.22,3.14,1.41
AATACAGGGTCACTAGGCGAGAGTAGGTACGAAT,3.24,5.21,5.18,2.87,5.73,3.48,1.41,2.82
CGAACTAGGTCATCTAGGACAGTGAATACATTGA,2.74,4.13,4.96,2.2,2.99,3.3,1.49,1.48
GCTTGTAGATCATGGTTAAGAAAGACTAAGCTAA,-0.707,-0.198,-0.267,0.0641,-0.538,-0.389,-0.737,-0.385
ATATGTAGGTTATCGGGTCTTTCAGTTTGCGCAT,1.23,0.844,0.939,0.92,1.03,1.08,1.3,1.44
ACAGACAGTTGAGTGAAGGTAACTCAGCTGGACG,-0.475,0.0376,0.211,-0.165,0.132,0.662,-0.514,-0.463
ATCTCTAGGTAAAAATTCAGTGAATCCCGAGGAT,-0.367,0.604,0.58,-0.329,0.184,0.19,-0.0698,-0.0746
GGAACGAGGGCAAAATTGATAGCATCTGTCGACG,0.53,0.822,1.08,2.03,0.69,0.648,-0.431,0.356
CGTCCAAGGTCAAGGTCCGTGAAAGAGACTCGAA,4.19,6.16,6.84,3.57,5.96,3.82,2.69,2.27
CCTACTGGGCCAAGGCCATTGATCAGTCAAAGCA,0.497,-0.179,-0.0334,-1.15,-0.715,0.101,-0.288,-0.406
ACAGACAGGTGATCAAGGTAACTCAGGCTATCAT,0.159,0.183,0.508,-0.511,0.28,1.72,0.997,-0.138
ACTAGCAGGCCAAGTTTGGGTCAATCAAACAAAG,2.11,2.43,1.43,-0.255,0.858,2.25,0.6,0.00979
ATCGAAGGGTCGAGGTGAGTATAGAGAAAGGGAA,1.75,2.29,2.48,0.466,2.29,2.17,0.731,0.278

Sequence,PBM binding z-score [1],PBM binding z-score [2],PBM binding z-score [3],PBM binding z-score [4],PBM binding z-score [5],PBM binding z-score [6],PBM binding z-score [7],PBM binding z-score [8]
CCTTACGGGTCACGAGGTTATGGCACGACGAGCG,3.8,6.05,5.55,1.3,6.91,3.72,1.19,1.71
TCTCGGAGGACACCAAGGTCAGAGCTTTCCAGAG,3.68,2.96,3.73,0.966,1.75,3.13,2.38,2.31
CCTCGGAGGACAACAGGAGATCAGAGCTGCCAGA,0.118,0.145,0.783,0.248,-0.305,0.396,-0.247,-0.168
ATCGATAGGTCGACGAGGTGAGTATACACCGTTT,0.959,1.8,1.82,0.0347,1.67,2.59,0.488,0.231
GATACAGGGTCAAAGCCAGAGTACGCGTATTGAT,2.86,5.42,4.41,3.04,5.84,3.25,0.312,2.99
TAGCCTAGGTCATGTGCCAGTATACCACGCGAAC,2.84,3.83,4.32,1.26,3.14,2.91,1.55,0.739
CCTACTGGGCCAAAGGTCATTCATTCCAATGCTC,4.47,5.99,4.7,1.65,6.93,3.3,1.06,3.3
CCTACTGGGCCACGAAAAGTCATTGATTCAGTGA,0.476,0.154,0.301,-0.296,-0.0607,-0.0481,-0.645,-0.412
TCTATTAGTTGACTAGGGCAACCGAAACAGCGGA,0.778,0.736,0.586,1.31,0.703,0.514,0.147,0.286
ATCTCTAGGTAAAGATAGTTCAGGGAATGCAAAT,0.997,0.771,0.846,0.0937,0.459,0.742,0.0152,0.47
CCGACTGGGGCACAAAGGTTACCATACCATCCGG,2.64,2.34,1.92,-0.678,2.52,1.51,0.0239,0.375
CTACCAAGGTGAACAAGGGCGTTGATTACTATTC,1.26,1,0.99,0.764,0.725,2.13,0.707,0.903
CCTCGGAGGACTACAGGAGGTCAGAGCTGCCAGA,2.9,2.37,2.06,-0.895,1.93,2.55,0.263,0.359
CCTAGTAGGCCAGGGTCACTCAAGCATTTCGCTT,3.03,3.04,2.56,0.104,3.3,2.94,1.18,1.6
TCTGCTAGGTCAGTAGGTCAGCTAACGAGCTGCC,3.94,4.77,4.67,0.677,2.36,1.93,0.157,-0.0493
GCGACTGGGGCAAAGCAGGTTACCACAAGGTTGG,1.08,0.456,0.439,-0.219,0.39,3.04,-0.328,-0.626
GGAACGAGGGCAAGTTGATAGAAGAGTTTGATGG,1.5,1.55,2.06,2.22,0.775,1.2,0.164,1.7
CCTCGCAGGCCAATCTGGGTCACTCAAGGCTTGA,2.37,1.18,1.63,0.29,0.763,3.93,0.712,0.14
CCTATTAGTTAACCATAAGGGCAACCGAAGCTCG,1.66,0.813,1.14,0.665,0.518,1.9,1.31,0.663
